rCAG RNA binder: binds r(CAG) RNA repeats. AID 651821. inhibition, % at 3 µM. r(CAG) RNA repeat, TO-PRO-1 dye displacement fluorescence. actives 1.3% (n = 370,000);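 active = inhibition above the plate cutoff, the mean of all test compounds on that plate plus 3 SD, cut at about 35% in these data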;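 also: 0% = DMSO alone and 100% = 100 µM mitoxantrone as full dye displacement; higher means more dye released from RNA so lower well fluorescence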
AHR activator: activators of human aryl hydrocarbon receptor | P35869 | AHR-responsive luciferase reporter cells, luminescence | actives 2.5% (n = 320,000) | activation, % at 5 µM | AID 2796; in the data active = activation above about 47%;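 also: 0% = vehicle wells and 100% = reference agonist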
GRIN3A LBD mod: NR3A (human) ligand-binding domain modulation; NR3A LBD differential scanning fluorimetry, Tm shift; 0% = protein alone, 100% = glycine-bound protein; Tm shift relative to glycine control, % at 25 µM; actives 2.5% (n = 340,000);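 active = melting temperature shift of at least 10% of the positive control shift, at one fixed dose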
KLK7 zymogen act: activates the human kallikrein-7 zymogen; P49862; purified proKLK7, EDANS-DABCYL substrate fluorescence; 100% is mature enzyme control, 0% vehicle; activation, % at 7 µM; actives 0.9% (n = 370,000); AID 652039;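 active = activation above the mean of all tested compounds plus 3 SD, computed per campaign excluding outliers beyond control limits, cut at about 13% in these data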
ADAM10 inh: ADAM10 inhibition, QFRET primary screen. O14672. recombinant ADAM10, EDANS/DABCYL FRET peptide cleavage, 3 h. inhibition, % at 7 µM. actives 0.62% (n = 370,000);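 active = inhibition above a per-campaign cutoff equal to the mean of compounds falling between control-based bounds plus 3 SD, cut at about 20% in these data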;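 also: 0% = DMSO wells while the 100% control is not disclosed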
ADAM17 inh: inhibitors of human ADAM17; P78536; recombinant ADAM17, EDANS/DABCYL FRET peptide cleavage; inhibition, % at 6.95 µM; actives 0.83% (n = 370,000);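 active = inhibition above the mean of compounds lying between control limits plus 3 SD, set per campaign, cut at about 8.5% in these data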;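 also: 0% = DMSO-only wells as the low control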
Target sequence (P78536 215-824 limits assumed): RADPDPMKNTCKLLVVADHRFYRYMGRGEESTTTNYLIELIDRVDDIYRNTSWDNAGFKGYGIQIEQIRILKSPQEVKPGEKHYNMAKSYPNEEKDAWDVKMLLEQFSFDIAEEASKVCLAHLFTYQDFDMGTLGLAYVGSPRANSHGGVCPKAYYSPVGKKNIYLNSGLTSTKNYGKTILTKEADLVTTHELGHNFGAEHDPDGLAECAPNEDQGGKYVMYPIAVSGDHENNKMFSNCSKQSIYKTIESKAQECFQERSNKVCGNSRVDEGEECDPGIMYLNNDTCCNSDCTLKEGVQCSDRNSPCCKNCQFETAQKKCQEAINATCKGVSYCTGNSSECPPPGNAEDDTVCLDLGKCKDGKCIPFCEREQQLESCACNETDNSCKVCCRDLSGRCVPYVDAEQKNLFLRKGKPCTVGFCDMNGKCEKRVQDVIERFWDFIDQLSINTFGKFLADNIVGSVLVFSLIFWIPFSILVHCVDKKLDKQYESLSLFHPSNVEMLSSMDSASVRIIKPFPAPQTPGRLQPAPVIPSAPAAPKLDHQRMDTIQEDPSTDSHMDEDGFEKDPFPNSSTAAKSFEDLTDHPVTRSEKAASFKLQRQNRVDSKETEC
proKLK7 act conf: proKLK7 activation, confirmation | AID 686949 | purified proKLK7, EDANS-DABCYL substrate fluorescence; scaled: vehicle 0, mature enzyme 100 | activation, % at 7 µM | shares compounds with KLK7 zymogen act | actives 68% (n = 3,200);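 active = activation, as change over the incubation, above the mean of all tested compounds plus 3 SD, cut at about 13% in these data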
EDANS interfere: optically interferes with EDANS-DABCYL signal, flagging KLK7 hits; EDANS-DABCYL substrate fluorescence interference, no enzyme, 4 h; solvent 0%, active enzyme control 100%; activation, % at 7 µM; AID 686952; shares compounds with KLK7 zymogen act; actives 80% (n = 3,200);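 active = activation above the all-compound mean plus 3 SD, ignoring values outside control-based bounds, cut at about 4.8% in these data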;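 also: value is the 4 h activation minus the activation read at time zero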
* hit, by the source's call; i = inactive; / = no result given. A selection: hits, their analogues and other compounds. The true share with any hit is near 7%.

SMILES | rCAG RNA binder | AHR activator | GRIN3A LBD mod | KLK7 zymogen act | ADAM10 inh | ADAM17 inh | proKLK7 act conf | EDANS interfere
CN(C)CCCNS(=O)(=O)c1ccc(N2CCC(c3ccc(Cl)cc3)=N2)cc1 | 13.6 | -4.2 | / | 24.0* | i | i | 65.6* | 61.6*
COc1cc2c(cc1OC)-c1cc(OCCN3CCOCC3)nc(=O)n1CC2 | -3.3 | 2.3 | -0.9 | 77.1* | i | i | 68.9* | 63.6*
COc1cc(-c2nc(-c3ccc(NC(=O)c4ccc5c(c4)OCO5)cc3)no2)cc(OC)c1OC | 7.6 | 0.3 | -3.7 | -5.3 | 4.9 | -1.2 | / | /
CCOC(=O)NN1C(=O)c2ccccc2NC1c1ccccc1 (stereo not given) | -1.1 | -1.4 | -2.9 | 19.8* | i | -384.4 | 21.1* | 23.8*
Cc1nc2nc(-c3ccc(F)cc3)cn2nc1C | -0.6 | 3.2 | 1.8 | 66.6* | i | i | 68.7* | 59.4*
CC1CC(Nc2cccc(O)c2)=CC(=O)O1 (stereo not given) | -3.4 | 7.4 | -0.3 | 13.4* | i | -204.5 | 0.8 | 0.3
Cc1cc2c(c(=O)o1)[C@@]1(C(=O)N(C)c3ccccc31)C1=C(CCC1=O)O2 | -1.5 | / | / | 0.2 | -9.6 | -3.9 | / | /
Cc1noc(NS(=O)(=O)c2ccc(NC(=O)c3ccoc3C)cc2)c1C | 16.5 | 0.2 | 0.1 | 0.3 | 2.0 | -1.0 | / | /
CCOc1cc2c(C#N)c(N3CCOCC3)nc(N)c2c(N)n1 | 4.5 | 10.2 | -0.2 | 15.7* | -420.2 | -112.2 | 69.0* | 66.1*
Cc1cn2c(=O)c3ncn(C4OC(CO)C(O)C4O)c3n(C)c2n1 (stereo not given) | 0.2 | / | / | 4.0 | -134.1 | -34.5 | / | /
CN(C)/C=C/C1=C([N+](=O)[O-])C(c2cccc([N+](=O)[O-])c2)NC(=O)N1 (stereo not given) | 17.9 | -1.4 | -1.1 | 0.3 | 4.3 | 1.6 | / | /
CSC1=C(C#N)C(c2ccc(Cl)cc2)C2=C(CC(C)(C)CC2=O)N1 (stereo not given) | 6.5 | -5.2 | -4.4 | 1.5 | -30.9 | -7.0 | / | /
O=C1NC[C@H](CCCCN2C[C@H](Cc3ccc(O)cc3)N(CC3CCCCC3)C(=O)C2=O)N(CCc2ccc(O)cc2)C1=O | 3.2 | / | / | 0.6 | -7.9 | 3.5 | / | /
CCOC(=O)CSc1nc(C)cc(C)c1C#N | -2.7 | -1.8 | -0.8 | 29.9* | -33.5 | -13.6 | 56.1* | 53.5*
Cc1ccc2cc(CCNC(=O)Cc3cccs3)c(=O)[nH]c2c1 | -0.1 | 10.3 | -0.2 | 0.7 | -23.6 | -7.0 | / | /
CN1CC=C2C(C#N)=C(N)C(C#N)(C#N)C(c3ccsc3)C2C1 (stereo not given) | -16.8 | 14.7 | 0.7 | 15.4* | -366.6 | -106.8 | 56.9* | 54.6*
CC(=O)/C(=N\Nc1cccc(Cl)c1)Sc1cccc2cccnc12 | 0.4 | 15.0 | 1.3 | -0.3 | 5.7 | -2.7 | / | /
CCN(CC)S(=O)(=O)c1ccc(N2CCOCC2)c(NC(=O)c2ccccc2)c1 | -1.6 | -1.1 | 0.0 | 0.4 | 9.9 | 2.0 | / | /
CC1(NC(=S)Nc2ccc3ccccc3c2)CCS(=O)(=O)C1 (stereo not given) | 2.4 | 25.5 | -1.7 | -0.1 | -32.6 | -12.1 | / | /
CNc1nc2sc3c(c2c(=O)n1C)CC(C)(C)SC3 | 7.2 | 8.1 | -0.1 | 23.2* | i | i | 1.1 | 2.0
CCN1C[C@@H]2[C@@H]3C(=O)N(Cc4ccccc4)C(=O)[C@@H]3[C@](C)(C1=O)N2C(=O)c1ccc(Cl)c(Cl)c1 | -6.1 | / | 1.3 | 0.3 | 2.0 | 1.3 | / | /
CNc1cnc(-c2cccc(C(=O)N3CCOCC3)c2)cn1 | 0.7 | / | / | 14.2* | i | -354.1 | 14.9* | 20.1*
Clc1ccc(-n2c(SCc3cccc4ccccc34)nnc2-c2ccco2)cc1 | 4.8 | / | / | 0.6 | 17.4 | 7.8 | / | /
CC(C)(C)N(Cc1ccccc1)C(=O)COC(=O)Cn1cnc2ccccc2c1=O | -6.6 | 0.7 | 1.3 | 14.7* | -4.6 | 4.0 | 0.9 | 0.6
COc1ccc(C2C=C(c3ccc(Br)cc3)Nc3nc(N4C(=O)CCC4=O)nn32)cc1 (stereo not given) | -2.1 | -1.3 | 13.2* | 28.6* | -178.4 | -46.5 | -81.4 | -73.4
SMILES | rCAG RNA binder | AHR activator | GRIN3A LBD mod | KLK7 zymogen act | ADAM10 inh | ADAM17 inh | proKLK7 act conf | EDANS interfere
COc1ccc(CCC[C@H](CCC(=O)N(c2ccccc2)c2ccccc2)CCc2ccccc2)cc1 | 3.0 | / | / | -0.7 | -4.3 | 0.8 | / | /
CC1(C)C(=O)C=CC(=O)C(C)(C)C(=O)C=CC(=O)C(C)(C)C2=CC=C(O2)C(C)(C)C(=O)C=CC1=O | 4.1 | / | 2.4 | 0.3 | -5.2 | -2.6 | / | /
Cc1ccc(NC(=O)c2ccccc2-c2ccccc2C(=O)O)cc1C | 3.2 | -2.2 | 0.0 | 0.0 | -1.9 | -1.7 | / | /
Cc1nc(SCC(=O)CC(=O)OC(C)C)c(C#N)c(C)c1C | -2.2 | 0.7 | 0.3 | 39.9* | -106.2 | -25.3 | 62.9* | 57.0*
Cc1cccc(N=c2oc3cc(O)ccc3cc2C(N)=O)c1 | 21.7 | 4.2 | -6.3 | 53.3* | i | i | 26.6* | 26.6*
CCCc1cc(NCCCO)n2c(nc3ccccc32)c1C#N | -0.7 | 2.8 | -0.9 | 16.8* | i | i | -11.1 | -10.9
COc1cc2c(cc1OC)C(SC)=NC(C)(C)C2 | -0.1 | -1.2 | -1.0 | 2.6 | -6.7 | -3.3 | / | /
CC(=O)Nc1ccc(S(=O)(=O)NCC2CCN(C(=O)C(=O)c3cccs3)CC2)cc1 | 3.2 | / | / | 0.1 | 2.4 | -1.0 | / | /
CCc1ccc(-c2cn3nc(C)c(C)nc3n2)cc1 | -1.8 | 0.1 | -0.3 | 49.5* | i | i | 72.8* | 72.0*
COc1ccc(CNC(=O)COC(=O)c2cc(-c3cccs3)nc3ccccc23)cc1OC | 10.6 | 11.0 | -3.3 | 14.8* | -345.4 | -82.8 | -3.5 | 0.1
CC1CCN(CCCNS(=O)(=O)c2cc3c(cc2Br)CCN3C(=O)C2CC2)CC1 | 6.7 | / | / | 0.1 | -1.4 | -0.6 | / | /
